Screens from PubChem BioAssay.
A selection: hits, their analogues and other compounds. The true share with any hit is near 3.5%.
GPR151 activ: activators of human GPR151; Q8TDV0; PathHunter beta-arrestin GPR151 cells, luminescence; activation, % at 11.2 µM; 1% of 650,000 active; in the data active means activation above about 4.9%;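 further: 0% = median of compound wells and 100% = cells with positive control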
Target sequence (Q8TDV0 whole entry, looked up): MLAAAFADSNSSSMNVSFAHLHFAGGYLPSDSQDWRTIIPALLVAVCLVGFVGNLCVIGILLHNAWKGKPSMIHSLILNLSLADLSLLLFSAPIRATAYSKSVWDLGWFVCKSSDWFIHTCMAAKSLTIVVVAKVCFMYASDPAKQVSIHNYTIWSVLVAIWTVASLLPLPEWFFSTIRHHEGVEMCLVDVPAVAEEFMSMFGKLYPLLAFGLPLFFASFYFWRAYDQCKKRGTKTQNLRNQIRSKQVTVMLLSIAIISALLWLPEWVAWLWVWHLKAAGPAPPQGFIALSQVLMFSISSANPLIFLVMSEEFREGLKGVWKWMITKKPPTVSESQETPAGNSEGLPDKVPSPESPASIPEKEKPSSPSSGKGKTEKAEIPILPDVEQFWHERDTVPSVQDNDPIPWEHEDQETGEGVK
MITF primary: inhibitors of human MITF; AlphaScreen MITF homodimerization, bead proximity signal; AID 1259374; O75030; inhibition, % at 2.6 µM; 0.91% of 650,000 active; in the data active means inhibition above about 50%;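 further: 0% = vehicle wells with protein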
TEAD-YAP block: TEAD-YAP interaction inhibition | HEK-TIYL cells, TEAD-Gal4/YAP UAS-luciferase luminescence | inhibition, % at 9.12 µM | 1.4% of 640,000 active | AID 1259422; in the data active means inhibition above about 32%;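 further: 0% = median of test compound wells and 100% = reference inhibitor wells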
FBW7 act: human FBW7 E3 ligase activation, primary screen; Q969H0; 0.13% of 650,000 active; AlphaScreen FBW7–phospho-cyclin E peptide binding, activator screen; normalized activity (activation), % at 26.1 µM; in the data active means normalized activity above about 1.9%;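 further: purified mutant Fbw7 with reduced substrate affinity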
MITF inh conf: confirmation of human MITF inhibitors. shares compounds with MITF primary. AlphaScreen MITF homodimerization, biotin/His-MITF beads. inhibition, % at 2.6 µM. 16% of 4,700 active. AID 1259372;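 active means inhibition above a cutoff derived from the DMSO control wells, cut at about 28% in these data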;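 further: 0% = MITF dimer wells with DMSO only; inhibitors lower the bead chemiluminescence by keeping MITF from dimerizing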
AS interf DR: AlphaScreen optical interference, dose response counter-screen; shares compounds with MITF primary; AlphaScreen optical interference counterscreen, cell-free; IC50, µM; 6% of 480 active; call rule not given here
AS interf ctr: counter-screen: compounds optically interfering with AlphaScreen; shares compounds with MITF primary; LysRS AlphaScreen counterscreen, signal interference, triplicate; inhibition, % at 2.6 µM; 7.6% of 4,700 active;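 active means inhibition above a cutoff derived from the DMSO control wells, cut at about 30% in these data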
* = called active by the depositor; · = no result shown.

SMILES	GPR151 activ	MITF primary	TEAD-YAP block	FBW7 act	MITF inh conf	AS interf ctr	others
CC(=O)Oc1cc(C(=O)OCC(=O)Nc2ccc(C)cc2)cc(OC(C)=O)c1OC(C)=O	1	80*	-5	0	56*	16	AS interf DR=>7
COc1cc(Nc2nccn3c(-c4ccc(Cl)cc4)cnc23)cc(OC)c1OC	-1	15	17	1	·	·
CC1=C(C(=O)OCc2ccc3c(c2)OCO3)C(c2cc3c(cc2Br)OCO3)NC(=O)N1 (centres undefined)	1	-9	1	0	·	·
Cc1ccc(N=Nc2c(O)[nH]c(=O)[nH]c2=O)cc1Br	3	-6	-9	0	·	·
O=C(c1ccccc1F)N1CCN(C2CCN(Cc3ccccc3)CC2)CC1	0	61*	5	0	9	18
Cc1ccc(OCCOCCN2CCN(C)CC2)c(C)c1	2	65*	-1	0	12	20
CN(C)c1c(Br)cc(NS(=O)(=O)c2ccccc2)cc1Br	0	7	6	0	·	·
CCOc1ccc(CN2CCN(C(=O)c3cccs3)CC2)cc1	-1	60*	8	0	9	14
OC1CCN(Cc2ccc(Cl)cc2)CC1	0	28	1	0	·	·
COc1cc(CN2CCN(Cc3ccccc3[N+](=O)[O-])CC2)cc(OC)c1O	1	60*	0	0	-2	6
COc1ccc(NC(=O)CSc2cn(Cc3ccccc3)c3ccccc23)c(OC)c1	2	14	3	0	·	·
Cc1ccc(CNC(=O)CN2CCN(C)CC2)cc1	0	84*	3	0	7	9
CN(C)CC(=O)Nc1cc(N(C)C)nc2ccccc12	4	62*	-1	0	7	-5
O=Cc1cc(Cl)ccc1OCCCN1CCN(Cc2ccccc2)CC1	0	57*	-4	0	5	10
CCC(C)(C)c1ccc(OCCN2CCNCC2)cc1	0	72*	6	0	-17	-7
CC(=O)Nc1cccc(-c2cnn3c(N4CCCCC4CCO)ccnc23)c1 (centres undefined)	0	-10	-3	0	·	·
CC1(C)CC2CC(C)(CN2C(=O)COC(=O)c2cccs2)C1 (centres undefined)	1	7	-4	0	·	·
Cc1nc(NCCCN(C)C)c2c3c(sc2n1)CCCC3	-1	51*	-8	0	14	13
COc1ccc(NC(=O)Cn2ncc3c2-c2ccccc2OC3)c(OC)c1	1	3	10	0	·	·
Cc1cc(Br)ccc1OCCOCCNC(C)(C)C	-2	63*	6	0	4	-1
N#Cc1cn(CC(=O)NCCc2ccccc2)c2ccc(Br)cc12	3	3	6	0	·	·
CCCCNC(=O)c1cc(S(=O)(=O)N2CCOCC2)ccc1Sc1ccc(Br)cc1	0	2	0	0	·	·
CCN(CC)CC(=O)NC(C)c1cnn(-c2ccccc2C)c1C (centres undefined)	1	-6	-9	0	·	·
COc1cc2c(cc1/C=C1\SC(=O)N(CC(=O)N3CCOCC3)C1=O)OCO2	3	7	9	0	·	·
O=S(=O)(c1ccc(Cl)cc1)N1CCN(Cc2cccc(Br)c2)CC1	1	51*	6	0	11	8
SMILES	GPR151 activ	MITF primary	TEAD-YAP block	FBW7 act	MITF inh conf	AS interf ctr	others
CC(=O)c1cccc(OCCN2CCN(C)CC2)c1	0	57*	-8	0	9	16
COc1ccc(NC(=O)c2cc(-c3ccc(F)cc3)no2)cc1	0	12	-1	0	·	·
CCOC(=O)C1=C(C)N=c2s/c(=C\c3ccc(C(C)(C)C)cc3)c(=O)n2C1c1ccc(OCC)c(OCC)c1 (centres undefined)	0	14	2	0	·	·
COc1cc(CN2CCN(C3CCN(Cc4ccccc4)CC3)CC2)cc(OC)c1O	-1	63*	3	0	-6	7
Cc1ccc(C(=O)COC(=O)c2cccc(C)c2O)cc1[N+](=O)[O-]	1	-2	-1	0	·	·
C(=N\Nc1nc(-c2ccccn2)cs1)/c1cccnc1	-2	52*	-4	0	30*	54*
Cc1cccc(Nc2c([N+](=O)[O-])cc([N+](=O)[O-])c3nonc23)c1	0	56*	-14	0	-5	6
CN(C)CC(C)(C)CNCC(O)COCc1ccccc1F (centres undefined)	0	78*	-4	0	0	-5
Cc1ccccc1COc1cccc2ccc(N3CCN(C(=O)c4ccco4)CC3)nc12	2	3	16	0	·	·
COc1ccccc1CN1CCN(C(=O)c2ccncc2)CC1	-1	65*	1	0	-9	-4
CCOc1ccc(CN2CCC(C(=O)NCc3ccco3)CC2)cc1	-2	83*	2	0	14	14
